# Results filed as inconclusive are left out. Entries that show only a call come without a potency. Values without a mark were called inactive. Calls of active or inactive are those of the source. Calls come from the whole dose curve; as a rule, active = well fitted curve in the direction sought with a large enough effect; inconclusive = small, poorly fitted or top-dose-only effect, or another doubt; inactive = no such curve, though single readings can be large; an effect the other way counts as inactive or inconclusive. Where a SMILES comes first, the peptide text is derived from it.
# Assays:
# [1] = target: Calcium and integrin-binding protein 1 (Homo sapiens) (UniProt Q99828); test: Primary qHTS for Identification of Calcium Integrin Binding Protein 1 (CIB1) Competitor (AID 1508620);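 note: GST tagged CIB1 binding a fluorescein labelled alphaIIb integrin peptide tracer; top concentration of the series differs between compounds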
# Chain of Calcium and integrin-binding protein 1 (Homo sapiens) (Q99828 whole entry, looked up): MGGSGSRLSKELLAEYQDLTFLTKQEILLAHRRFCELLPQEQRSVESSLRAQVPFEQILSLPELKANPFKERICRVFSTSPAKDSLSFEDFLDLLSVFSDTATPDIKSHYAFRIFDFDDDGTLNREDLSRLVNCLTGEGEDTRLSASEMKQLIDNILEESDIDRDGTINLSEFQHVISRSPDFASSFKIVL
# How it was run: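 CIB1-GST (1 uM final) and compound incubated 15 min at room temperature before adding FITC-alphaIIb peptide tracer (100 nM final). Competition for binding read by fluorescence polarization (ex 480, em 540) after another 15 min at room temperature.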
# [2] = Primary qHTS for inhibitors of nuclear receptor binding SET domain protein 2 (NSD2) in an isogenic RCH-ACV NSD2 p.E1099K mutant (9B) (AID 1645876); note: nearly all actives have a fitted effect of over 70% in size; note: potency is the fitted concentration of half-maximal effect
# [3] = Primary qHTS for inhibitors of nuclear receptor binding SET domain protein 2 (NSD2) in an RCH-ACV wild type WT cells (2C) (AID 1645877); note: nearly all actives have a fitted effect of over 70% in size; note: potency is the fitted concentration of half-maximal effect
Compound,Potency [1],"activity change, negative = viability loss [2]","activity change, negative = cell killing [3]",Potency [2],Potency [3]
CSCC[C@H](NC(=O)[C@H](CO)NC(=O)[C@H](CCC(=O)O)NC(C)=O)C(=O)N[C@H](C=O)CC(=O)O (Ac-ESMD-aldehyde),inactive,-10.4% [at 9.23 µM],-15.7% [at 9.23 µM],–,–
C=C(CCO[C@@H]1O[C@H](CO)[C@@H](O)[C@H](O)[C@H]1O)C(=O)O,inactive,–,–,inactive,inactive
CC1C2=CC(=O)OC2(O)CC2C1CCC1C(C)(C)CCC(O)C21C (configuration not stated),inactive,–,–,14.2 µM (active),8.98 µM (active)
C=C1CC23CC(=O)C4C(CO)(CO)CCCC4(C)C2CCC1C3 (configuration not stated),inactive,–,–,inactive,inactive
C=C(COC(=O)C(C)C)C1Oc2cc(C(C)=O)ccc2C1OC(=O)C(C)C (configuration not stated),inactive,–,–,inactive,inactive
CC1=CCC[C@@H]2[C@@](C)(CCc3ccoc3)[C@H](C(=O)O)CC[C@@]12C,inactive,–,–,inactive,inactive
C=C1C2CCC3C(CCC4[C@@]3(C)CCC[C@@]4(C)C(=O)O)(C2)[C@@H]1OC(=O)/C(C)=C\C (some centres not stated),inactive,–,–,inactive,inactive
COc1ccc(/C=C/C(=O)O[C@@H]2[C@@H](O)[C@@H](O)[C@H](O[C@H]3[C@@H]4C=CO[C@@H](O[C@@H]5O[C@H](CO)[C@@H](O)[C@H](O)[C@H]5O)[C@@H]4[C@@]4(CO)O[C@@H]34)O[C@H]2C)cc1,inactive,–,–,inactive,inactive
CCCC/C=C\CCCCCc1cc(=O)c2ccccc2n1C,inactive,–,–,inactive,inactive
COC(=O)C1=COC(O[C@@H]2O[C@H](CO)[C@@H](O)[C@H](O)[C@H]2O)/C(=C\COC(=O)/C=C/c2ccccc2)C1CC(=O)OCCc1ccc(O)cc1 (some centres not stated),inactive,–,–,inactive,inactive
C/C1=C\CC[C@]2(C)O[C@H]2C(=O)c2c(C)coc2C1,inactive,–,–,inactive,inactive
O=C(Nc1ccn(Cc2c(F)cccc2C(F)(F)F)n1)c1c(F)cccc1F,inactive,-7.96% [at 9.23 µM],-25.3% [at 9.23 µM],–,–
COC(=O)C1=CO[C@@H](O[C@@H]2O[C@H](CO)[C@@H](O)[C@H](O)[C@H]2O)[C@@H]2C(CO)=CC[C@H]12,inactive,–,–,inactive,inactive
C=C(C(=O)O)[C@H]1C[C@]2(C)C(=O)CC[C@]23O[C@H]1C[C@@H]3C,inactive,–,–,inactive,inactive
C=C(C(=O)O)[C@@H]1CC[C@@]2(C)CCC[C@@](C)(O)[C@@H]2C1,inactive,–,–,inactive,inactive
CC1=CCC(O)C2(C)CCC3C(C)C(=O)OC3C12 (configuration not stated),inactive,–,–,inactive,inactive
COC(=O)C1=CO[C@@H](O[C@@H]2O[C@H](CO)[C@@H](O)[C@H](O)[C@H]2O)[C@@H]2[C@@H](C)[C@@H](O)C(O)[C@H]12 (some centres not stated),inactive,–,–,inactive,inactive
COc1ccc(C2C(C(=O)O)C(C(=O)O)C2c2ccc(OC)cc2O[C@@H]2O[C@H](CO)[C@@H](O)[C@H](O)[C@H]2O)c(O[C@@H]2O[C@H](CO)[C@@H](O)[C@H](O)[C@H]2O)c1 (some centres not stated),inactive,–,–,inactive,inactive
C[C@@H]1O[C@@H](O[C@H]2[C@@H]3C=CO[C@@H](O[C@@H]4O[C@H](CO)[C@@H](O)[C@H](O)[C@H]4O)[C@@H]3[C@@]3(CO)O[C@@H]23)[C@H](O)[C@H](O)[C@H]1OC(=O)/C=C/c1ccc(O)cc1,inactive,–,–,inactive,inactive
C[C@H]1[C@H](C)CC[C@]2(C(=O)O)CC[C@]3(C(=O)O)C(=CCC4[C@@]5(C)CC[C@H](O[C@@H]6O[C@@H](C)[C@H](O)[C@@H](O)[C@H]6O)C(C)(C)C5CC[C@]43C)[C@H]12 (some centres not stated),inactive,–,–,inactive,inactive
CC(=O)/C=C/C1C(C)CC(O[C@@H]2O[C@H](CO)[C@@H](O)[C@H](O)[C@H]2O)CC1(C)C (some centres not stated),inactive,–,–,inactive,inactive
CC1C2=CC(=O)OC2(O)CC2C1C(OC(=O)c1ccccc1)C(OC(=O)c1ccccc1)C1(O)C2(C)CCC(O)C1(C)C(=O)O (configuration not stated),inactive,–,–,inactive,inactive
CC1(C)C(=O)N2c3ccccc3C(O)(CC(C(=O)O)n3cnc4ccccc4c3=O)C2N1O (configuration not stated),inactive,–,–,inactive,inactive
CC(C)=CC1C[C@](C)(O)[C@@H]2[C@H]3CCC4[C@@]5(C)CC[C@H](O[C@@H]6OC[C@H](O)[C@H](O[C@@H]7O[C@H](CO[C@@H]8O[C@H](CO)[C@@H](O)[C@H](O)[C@H]8O)[C@@H](O)[C@H](O)[C@H]7O)[C@H]6O[C@@H]6O[C@@H](C)[C@H](O)[C@@H](O)[C@H]6O)C(C)(C)[C@@H]5CC[C@@]4(C)[C@@]34CO[C@@]2(C4)O1 (some centres not stated),inactive,-4.74% [at 9.23 µM],3.17% [at 9.23 µM],–,–
